Test results from PubChem BioAssay AID1159580 (chemical genetic matrix, 2015).
In all, about 5,500 compounds went through this assay and about 2,000 (36%) were called active. About 18% were inconclusive and are not listed. No stated cut-off is given here; in the data, active means normalized growth mostly below about 0.91 (no sharp cut-off); inconclusive means no clear call, values can overlap the other calls; inactive means mostly above about 0.92. The list shows a part of the results.

Test: chemical genetic growth profiling, strain panel (AID 1159580);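 further: tested at 20 µM; growth read once vehicle control cultures reached saturation at 30 °C; 1 = growth at the plate median or of vehicle wells; lower values mean less growth of the strain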
Conditions: growth OD
[1] = S. cerevisiae deletion strains, locus YAL013W, strain DEP1, hits give low values
[2] = S. cerevisiae deletion strains, locus YBR229C, strain ROT2, hits give low values
[3] = S. cerevisiae deletion strains, locus YDL101C, strain DUN1, hits give low values
[4] = S. cerevisiae deletion strains, locus YDR150W, strain NUM1, hits give low values
[5] = S. cerevisiae deletion strains, locus YEL061C, strain CIN8, hits give low values
[6] = S. cerevisiae deletion strains, locus YGR078C, strain PAC10, hits give low values
[7] = S. cerevisiae deletion strains, locus YHR030C, strain SLT2, hits give low values
[8] = S. cerevisiae deletion strains, locus YHR087W, strain rtc3, hits give low values
[9] = S. cerevisiae deletion strains, locus YJL187C, strain SWE1, hits give low values
[10] = S. cerevisiae deletion strains, locus YJR043C, strain POL32, hits give low values
[11] = S. cerevisiae deletion strains, locus YJR075W, strain HOC1, hits give low values
[12] = S. cerevisiae deletion strains, locus YKL190W, strain CNB1, hits give low values
[13] = S. cerevisiae deletion strains, locus YLR039C, strain RIC1, hits give low values
[14] = S. cerevisiae deletion strains, locus YLR058C, strain SHM2 (second series), hits give low values
[15] = S. cerevisiae deletion strains, locus YLR085C, strain ARP6, hits give low values
[16] = S. cerevisiae deletion strains, locus YLR262C, strain YPT6, hits give low values
[17] = S. cerevisiae deletion strains, locus YML094W, strain GIM5, hits give low values
[18] = S. cerevisiae deletion strains, locus YMR219W, strain ESC1, hits give low values
[19] = S. cerevisiae deletion strains, locus YMR263W, strain SAP30, hits give low values
[20] = S. cerevisiae deletion strains, locus YNL128W, strain TEP1, hits give low values
[21] = S. cerevisiae deletion strains, locus YNL153C, strain GIM3, hits give low values
[22] = S. cerevisiae deletion strains, locus YNL298W, strain CLA4 (second series), hits give low values
[23] = S. cerevisiae deletion strains, locus YNL322C, strain KRE1, hits give low values
[24] = S. cerevisiae deletion strains, locus YNR030W, strain Alg12, hits give low values
[25] = S. cerevisiae deletion strains, locus YPL055C, strain LGE1, hits give low values
[26] = S. cerevisiae deletion strains, locus YPL241C, strain CIN2, hits give low values
[27] = S. cerevisiae deletion strains, locus YPR135W, strain CTF4, hits give low values

Measured: normalized growth

Nc1ccccc1C(=O)NCCc1ccc(Cl)cc1
inactive: [1] 0.979 | [2] 0.949 | [3] 0.987 | S. cerevisiae deletion strains, locus YDL134C, strain PPH21, hits give low values 0.949 | [4] 0.916 | [5] 0.956 | [6] 0.97 | [7] 0.773 | [8] 0.927 | [10] 0.964 | [12] 0.947 | [13] 0.969 | [14] 0.961 | [15] 0.832 | [16] 0.908 | [17] 0.938 | [18] 0.962 | [19] 0.997 | [20] 0.993 | [21] 0.974 | [22] 0.939 | [23] 0.963 | [24] 0.942 | [25] 1.08 | [26] 0.902 | [27] 0.767
active: [9] 0.928 | [11] 0.888

COc1ccc(CCNC(=O)c2ccccc2Cl)cc1OC
inactive: [1] 0.993 | [2] 0.987 | [3] 1 | [4] 0.991 | [5] 0.968 | [6] 1 | S. cerevisiae deletion strains, locus YGR229C, strain SMI1, hits give low values 0.988 | [7] 1.01 | [8] 0.97 | [9] 0.984 | [10] 1 | [11] 0.994 | [12] 0.997 | [13] 1.03 | [14] 1 | [15] 0.973 | [16] 1.02 | [17] 0.993 | [18] 0.981 | [19] 0.993 | [20] 0.983 | [21] 0.988 | [22] 1.01 | [23] 1.01 | [24] 1.03 | [25] 0.976 | [26] 1.02 | [27] 1.06 | S. cerevisiae strains, strain wild type, hits give low values 1.01
